PubChem BioAssay (NCI)
This is part of a sample that, as a whole, favours compounds with a hit. Of some 79,000 tested, about 15% had one in any assay. No stated cut-off is given here; in the data, active means growth inhibition above about 70%; inactive means the rest.

Experiments:
[1] = NCI Yeast Anticancer Drug Screen. Data for the rad50 strain (AID 155);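 further: 0% = growth of vehicle-only cultures of the same strain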; settings: S. cerevisiae rad50 strain growth inhibition; at 50.0 µM; active compounds read high
Method in brief: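 Compounds were tested on a yeast strain with an engineered DNA damage repair alteration; the reported value is growth inhibition normalised to vehicle treatment.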

[2] = NCI Yeast Anticancer Drug Screen. Data for the mec2-1 strain (AID 157); settings: S. cerevisiae mec2-1 strain, at 50.0 µM, active compounds read high
Method in brief: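 Yeast mec2-1 mutant treated with compound. Readout: growth inhibition vs vehicle controls.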

[3] = NCI Yeast Anticancer Drug Screen. Data for the sgs1 mgt1 strain (AID 161);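 further: 0% = growth of cultures given vehicle only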; settings: S. cerevisiae sgs1 mgt1 strain, at 50.0 µM, active compounds read high
Method in brief: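 Genetically altered yeast, compound exposure, growth inhibition relative to vehicle.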

[4] = NCI Yeast Anticancer Drug Screen. Data for the cln2 rad14 strain (AID 165);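 further: 0% = growth equal to vehicle treated cultures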; settings: S. cerevisiae cln2 rad14 strain, at 50.0 µM, active compounds read high
Method in brief: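 cln2 rad14 yeast strain; compound exposure; growth inhibition read vs vehicle controls.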

[5] = NCI Yeast Anticancer Drug Screen. Data for the bub3 strain (AID 167); settings: S. cerevisiae bub3 mutant strain, at 50.0 µM, active compounds read high
Method in brief: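 Growth of a checkpoint-deficient yeast mutant is measured after compound exposure. Values represent inhibition relative to vehicle.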

[6] = NCI Yeast Anticancer Drug Screen. Data for the mlh1 rad18 strain (AID 175); settings: S. cerevisiae mlh1 rad18 strain growth inhibition; at 50.0 µM; active compounds read high
Method in brief: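 Yeast w/ defined DNA-repair lesions; compound exposure; growth vs vehicle controls → % inhibition.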

Measured: growth inhibition

O=C(O)c1ccccc1SC(Sc1ccccc1C(=O)O)c1cccs1
inactive: [1] 12.4% | [2] -9.65% | [3] 3.75% | [4] -4.55% | [5] 6.25% | [6] 4%

Cc1ccc(O)c(C(=O)CCCC(=O)c2cc(C)ccc2O)c1
inactive: [1] -4.6% | [2] 7.9% | [3] 7.7% | [4] 12.5% | [5] -8.3% | [6] 4.35%

CC(C)(C#N)OC(=O)c1cccc(C(=O)OC(C)(C)C#N)c1Sc1ccccc1
inactive: [1] 41.8% | [2] -2.6% | [3] -7.25% | [4] 7.55% | [5] -2% | [6] -1.55%

COc1ccc(C(=O)c2ccccc2)c(OC(=O)Nc2ccc(Cl)cc2)c1
inactive: [1] 14.8% | [2] -3.4% | [3] 14.9% | [4] 3.8% | [5] 12.6% | [6] 16.6%

COc1ccc(C(=O)/C=C/c2ccc(OCC(=N)N)cc2)cc1
inactive: [1] -31.1% | [2] -38.6% | [3] -18.8% | [4] -27.4% | [5] -15.8% | [6] -23.6%

c1csc(-c2nn3c(C45CC6CC(CC(C6)C4)C5)nnc3s2)c1
inactive: [1] 10.9% | [2] -15.3% | [3] -20.1% | [4] -11.3% | [5] 2.3% | [6] -12.8%

O=[N+]([O-])c1ccc(Cl)cc1N/N=C/c1cccs1
inactive: [1] -46.1% | [2] -40.2% | [3] -40.8% | [4] -9.5% | [5] -30.8% | [6] -31.8%

CSCCC(NCc1c(O)ccc2c(C)cc(=O)oc12)C(=O)O (stereo not given)
inactive: [1] 16.5% | [2] 0.85% | [3] 14% | [4] 25.9% | [5] -1.05% | [6] 26.7%

COC1=CCC2=C(CCO2)C1
inactive: [1] 5.3% | [2] 0.35% | [3] -6.9% | [4] -18.5% | [5] -7.1% | [6] 1.1%

O=C1C(OC(=O)c2ccccc2)=C(c2ccc(O)cc2)C(=O)C(OC(=O)c2ccccc2)=C1c1ccc(O)cc1
inactive: [1] 24.1% | [2] 0.45% | [3] 5.55% | [4] 9.75% | [5] 17.2% | [6] -44.6%
